This excerpt belongs to a sample that is enriched for hits.
BLM helicase inh = qHTS Assay for Inhibitors of Bloom's syndrome helicase (BLM); recombinant BLM DNA unwinding, fluorescence dequenching; Potency, µM (titrated, usually from 56.1 µM), for inactives: at the top dose activity change, negative = inhibition, most hits filed as inhibitors; 0.2% of 350,000 active;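 also: plate controls were vehicle for no effect and no enzyme for full effect; nearly all actives have a fitted effect of over 35% in size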
RECQ1 inh = qHTS Assay for Inhibitors of RecQ-Like Dna Helicase 1 (RECQ1). Potency, µM (highest dose often 57.3 µM), inactives show at the top dose activity, negative = inhibition, actives largely listed as inhibitors. RECQ1 DNA unwinding, red fluorescence kinetic read. ATP-dependent DNA helicase Q1 (Homo sapiens), P46063. AID 2549, 2010. 0.54% of 240,000 active;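 also: plate controls were vehicle for no effect and no enzyme for full effect; nearly all actives have a fitted effect of over 30% in size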
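RECQ1T1 50 nM; forked duplex (20 bp + 30-nt ss tails) 200 nM, ATP 2 mM final; pH 8.0, 2 mM MgCl2, 2.5 ug/ml poly(dI-dC); 15 min compound preincubation; discontinuous kinetic read over 2 h at RT.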
GCN5L2 inh = qHTS Assay for Inhibitors of GCN5L2; Histone acetyltransferase KAT2A (Homo sapiens), Q92830; GCN5L2 HAT assay, ThioGlo1 CoA-SH fluorescence; Potency, µM (titrated, usually from 58.9 µM), for inactives: top-dose activity change, negative = inhibition, most hits filed as inhibitors; 0.21% of 390,000 active
Target sequence (Q92830 whole entry, looked up): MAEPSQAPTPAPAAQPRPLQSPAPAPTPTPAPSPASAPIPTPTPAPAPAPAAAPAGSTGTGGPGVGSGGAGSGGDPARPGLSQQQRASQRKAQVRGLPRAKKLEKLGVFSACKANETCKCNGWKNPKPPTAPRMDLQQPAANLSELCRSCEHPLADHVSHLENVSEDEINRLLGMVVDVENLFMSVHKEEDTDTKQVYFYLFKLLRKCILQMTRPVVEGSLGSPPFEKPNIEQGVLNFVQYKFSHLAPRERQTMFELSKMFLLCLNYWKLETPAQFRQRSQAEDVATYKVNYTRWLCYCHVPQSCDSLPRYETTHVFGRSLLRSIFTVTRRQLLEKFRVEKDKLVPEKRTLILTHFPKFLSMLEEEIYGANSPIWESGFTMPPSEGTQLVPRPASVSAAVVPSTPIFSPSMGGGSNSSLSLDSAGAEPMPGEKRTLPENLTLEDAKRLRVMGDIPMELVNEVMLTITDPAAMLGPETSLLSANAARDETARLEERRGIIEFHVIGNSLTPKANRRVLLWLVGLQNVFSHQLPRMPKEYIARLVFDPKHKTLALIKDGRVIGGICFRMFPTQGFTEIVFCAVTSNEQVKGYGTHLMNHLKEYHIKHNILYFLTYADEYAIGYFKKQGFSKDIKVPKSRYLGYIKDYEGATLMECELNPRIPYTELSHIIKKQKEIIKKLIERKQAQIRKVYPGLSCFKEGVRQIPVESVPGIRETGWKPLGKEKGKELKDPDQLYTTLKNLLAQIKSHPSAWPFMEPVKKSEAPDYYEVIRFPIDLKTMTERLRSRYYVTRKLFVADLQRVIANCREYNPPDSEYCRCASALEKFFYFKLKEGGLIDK
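GCN5L2 (20nM final) in 50mM HEPES, 0.1mM EDTA pH 7.5, 0.01% Tween-20 was preincubated 15 min at room temperature with compound, then given ThioGlo1 (50uM), H3(1-25) peptide (75uM) and acetyl-CoA (70uM); CoA-thiol fluorescence (Ex340/Em540) was read at 0 and 20 min.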
APE1 inh-1 = qHTS Assay for Inhibitors of the Human Apurinic/apyrimidinic Endonuclease 1 (APE1); DNA repair nuclease/redox regulator APEX1 (Homo sapiens), P27695; recombinant APE1, TAMRA/BHQ-2 abasic DNA cleavage fluorescence; Potency, µM (titrated, usually from 65.8 µM), without a hit: top-dose activity change, negative = inhibition, hits mostly inhibitors; 0.35% of 350,000 active;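 also: plate controls were vehicle for no effect and reference inhibitor for full effect; nearly all actives have a fitted effect of over 55% in size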
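Activity was derived from the fluorescence gain between first and third kinetic reads (60 s intervals, ex 525/em 598 nm) after 50 nM THF-abasic TAMRA/BHQ-2 duplex was added to 0.75 nM APE1 preincubated 15 min with compound.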
L3MBTL1 block = qHTS Assay for the Inhibitors of L3MBTL1. AlphaScreen L3MBTL1–H3K9me1 peptide binding. 0.66% of 230,000 active. AID 485360, 2010. Potency, µM (doses to about 57.1 µM), inactives show at the top dose activity, negative = inhibition, actives largely listed as inhibitors; also: nearly all actives have a fitted effect of over 60% in size
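Read-out is AlphaScreen signal from streptavidin donor and nickel chelate acceptor beads (10 ug/mL final each) bridging L3MBTL1 (50 nM) and biotinylated K9-monomethylated H3(1-15) peptide (75 nM), after 30 min compound exposure at room temperature.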
KDM4E inh = qHTS Assay for Inhibitors of Human Jumonji Domain Containing 2E (JMJD2E). Lysine-specific demethylase 4E (Homo sapiens), B2RXH2. Potency, µM (series often up to 57.1 µM), for the others: at the top dose activity change, negative = inhibition, actives largely listed as inhibitors. JMJD2E catalytic domain, FDH-coupled NADH fluorescence (FDH is formaldehyde dehydrogenase). 1.6% of 230,000 active; active = well fitted inhibition curve with a large enough effect, not every such curve was filed as active; inconclusive = small, poorly fitted or top-dose-only effect, or another doubt; inactive = no such curve, though single readings can be large or run the other way;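 also: 0% = wells with enzyme and -100% = buffer wells without enzyme; nearly all actives have a fitted effect of over 50% in size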
APE1 dye cs = Counterscreen for APE1 Inhibitors: Fluorescent Dye Displacement Assay; 7% of 480 active; DNA fluorescent dye displacement counterscreen, fluorescence; Potency, µM (titrated, usually from 28.5 µM), for inactives: top-dose activity change, negative = inhibition, usual class: inhibitors; shares compounds with APE1 inh-1; AID 2564, 2010;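 also: loss of thiazole orange fluorescence as the dye is displaced from duplex DNA; 0% = ThO with dsDNA and no compound and -100% = ThO without dsDNA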
Endo IV inh = Counterscreen for APE1 Inhibitors: qHTS Assay for Inhibitors of Endonuclease IV | Potency, µM (doses to about 27.1 µM), for inactives: top-dose activity change, negative = inhibition, hits mostly inhibitors | shares compounds with APE1 inh-1 | E. coli Endo IV, fluorogenic AP-site DNA cleavage | 4% of 560 active;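 also: plate controls were uninhibited enzyme wells for no effect and no enzyme buffer wells for full effect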
APE1 inh-2 = Confirmation qHTS Assay for Inhibitors of the Human Apurinic/apyrimidinic Endonuclease 1 (APE1) | Potency, µM (series often up to 57.1 µM), for inactives: at the top dose activity change, negative = inhibition, actives largely listed as inhibitors | 44% of 750 active | shares compounds with APE1 inh-1 | purified APE1, fluorogenic abasic-site DNA cleavage; also: nearly all actives have a fitted effect of over 30% in size
APE1 FP inh = qHTS FP-Based Assay for Inhibitors of the Human Apurinic/apyrimidinic Endonuclease 1 (APE1) | shares compounds with APE1 inh-1 | APE1 binding to TAMRA-labelled double-stranded DNA, fluorescence polarization displacement | Potency, µM (doses to about 28.5 µM), for the others: top-dose activity, negative = inhibition, hits mostly inhibitors | 7% of 480 active
Starred values were filed as active, the others as inactive; i = inactive; ? = inconclusive; / = not tested or not shown; ! = repeats disagree; [ ] = another dose, or the depositor's remark. Unless noted, calls follow the shape of the dose curve; as a rule, active = well fitted curve in the direction sought with a large enough effect; inconclusive = small, poorly fitted or top-dose-only effect, or another doubt; inactive = no such curve, though single readings can be large; an effect the other way counts as inactive or inconclusive. Unless noted, % is scaled to controls: 0 for no effect and ±100 for the full control effect; potency is read from the fitted curve at half-maximal effect.

SMILES	BLM helicase inh	RECQ1 inh	GCN5L2 inh	APE1 inh-1	L3MBTL1 block	KDM4E inh	APE1 dye cs	Endo IV inh	APE1 inh-2	APE1 FP inh
S=C(Nc1ccc(Oc2ccccc2)cc1)NC1CCCCCC1	-9%	-14%	-3%	18%	-2%	-3%	/	/	/	/
CCN1/C(=C/C=C/c2oc3ccc4ccccc4c3[n+]2CC)Oc2ccc3ccccc3c21	-29%	i	1%	25µM*	?	14µM*	142%	3.2µM*	8.9µM*	i
Nc1cc2sc(-c3ccc(C(=O)O)cc3)nc2cc1Cl	-9%	-6%	?	-9%	12%	?	/	/	/	/
Cn1nnnc1SCC1=C(C(=O)O)N2C(=O)C(NC(=O)C(O)c3ccccc3)C2SC1 (centres undefined)	-8%	i	10%	-1%	/	?	/	/	/	/
CC1=C(C(=O)N2CCOCC2)C(c2ccc(O)cc2)NC(=S)N1 (centres undefined)	-6%	-6%	-2%	6%	-3%	-24%	/	/	/	/
Nc1cc([N+](=O)[O-])ccc1N1C(=O)CCCC1=O	-16%	i	-2%	?	-13%	-2%	/	/	?	/
CN(C)CCCNC(=O)c1ccccn1	-1%	i	-4%	0%	/	1%	/	/	/	/
O=C1CCCC(O)=C1N=Nc1cccc(C(=O)O)c1	-2%	32µM*	-26%	10µM*	8.9µM*	?	0%	79%	13µM*	-14%
S=c1[nH]nc(-c2cc(-c3ccccc3)n[nH]2)n1/N=C/c1ccc(Cl)c(Cl)c1	-13%	-3%	-29%	4%	-18%	-18%	/	/	40µM*	/
CN(C)C(=O)c1ccc(-c2ccc3ncnc(NCc4cccs4)c3c2)cc1	-5%	-7%	-15%	10µM*	/	/	?	-77%[57.1 µM]	7.9µM*	22%[57.1 µM]
Cc1ccc(S(=O)(=O)Nc2c(C)n(C)n(-c3ccccc3)c2=O)cc1C(=O)OCC(=O)N1CCCC(C)C1 (centres undefined)	-1%	i	-7%	0%	-3%	1%	/	/	/	/
COC(=O)C(CC(C)C)NC(=O)c1ccc(F)cc1 (centres undefined)	-2%	i	2%	-1%	2%	5%	/	/	/	/
O=C(O)c1cc(O)c2c(c1)C(=O)c1cc(O)cc(O)c1C2=O	-6%	?	-18%	25µM*	2.5µM*	-19%	13µM*	?	14µM*	5µM*
CC(C)(C)c1ccc(OC2C(O)COC2/C=C/C#Cc2ccccc2)cc1 (centres undefined)	-4%[12.4 µM]	-6%[11.5 µM]	/	?	/	/	/	/	/	/
Cc1ccc(NC(=O)CSc2nc3ccccc3c3nc(CCc4c(C)n[nH]c4C)nn23)cc1F	?	-12%	-5%	5%	/	0%	/	/	?	/
COc1cc2c(cc1NC(=O)C(C)OC(=O)c1ccc(S(=O)(=O)Nc3ccccc3Cl)cc1)oc1ccccc12 (centres undefined)	-7%	i	-24%	?	8%	?	/	/	/	/
NC(=O)c1ccc2nc(NC(=O)c3ccc(N)cc3)sc2c1	-9%	-22%	-10%	-4%	-6%	?	/	/	?	/
COCCN=c1scc(-c2ccco2)n1/N=C/c1ccc(O)c(O)c1O	10µM*	8.9µM*	20µM*	8.9µM*	1.4µM*	22µM*	11µM*	22%	4.5µM*	14µM*
Cn1nnnc1SCC1=C(C(=O)O)N2C(=O)[C@@H](NC(=O)[C@H](O)c3ccccc3)[C@H]2SC1	38%	8%	-11%	?	?	-15%	/	/	40µM*	/
CC(=O)NC(c1ccco1)c1cc(Cl)c2ccc(N3CCCCC3)nc2c1O (centres undefined)	/	/	-5%	27%	-6%	/	/	/	/	/
CCN1C(=O)[C@H]2[C@H]3[C@H](O)[C@H](O)C/C(=N/O[C@@H]4O[C@@H](COC(C)=O)[C@@H](OC(C)=O)[C@@H](OC(C)=O)[C@H]4OC(C)=O)[C@H]3CC[C@@H]2C1=O	-1%[12.4 µM]	17%[11.5 µM]	/	31%[12.4 µM]	/	/	/	/	/	/
COc1ccc(CCNC(=O)c2ccc3nc(-c4ccco4)c(-c4ccco4)nc3c2)cc1OC	14µM*	16µM*	?	8.9µM*!	?	13µM*	/	/	16µM*	/
CS(=O)(=O)C1=NSC2=NC(=O)/C(=C\c3cccn3-c3ccc(Cl)cc3)C(=N)N21	?	-20%	-23%	?	-25%	?	/	/	14µM*	/
O=C(CSc1nnc(-c2ccccc2)n1Cc1ccccc1)N1CCOCC1	-3%	3%	2%	8%	6%	1%	/	/	/	/
O=C(CCO)c1ccc(O)cc1	25µM*	25µM*	-4%	1.6µM*	3.5µM*	?	-2%	?	1.3µM*	-11%
O=c1c(O)c(-c2ccc(O)c(O)c2)oc2cc(O)ccc12	-26%	3.2µM*!	/	?	/	14µM*!	2.8µM*	232%[57.1 µM]	0.89µM*	6%[57.1 µM]
CN(C)Cc1c(O)c(Cl)cc2c3c(c(=O)oc12)CCCC3	2%	1%	?	-2%	/	?	/	/	/	/
CC(C)[N+](C)(CCOC(=O)C1c2ccccc2Oc2ccccc21)C(C)C	10%	?	-10%	8.9µM*!	6%	-9%	/	-7%[57.1 µM]	-34%	/

From PubChem
